Measured values reported in PubChem BioAssay (NCATS).
Inconclusive results are not listed. Activity calls are given as the source filed them. Calls follow the shape of the dose curve; as a rule, active = well fitted inhibition curve with a large enough effect; inconclusive = small, poorly fitted or top-dose-only effect; inactive = flat fitted curve, though single readings scatter.

Tests used:
[1] = tested on: CRL-7250; assay: Cytotoxic Profiling of Annotated Libraries Using Quantitative High-Throughput Screening (AID 1296008); settings: Five cell lines viability, CellTiter-Glo ATP luminescence, 48-72 h; max response: stronger effect = lower value; as to max response: % is scaled to controls: 0 for no effect and ±100 for the full control effect
How it was run: (§1)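 Compounds were pin-transferred onto cells and incubated 48 or 72 hr at 37 degree Celsius, 95% humidity. CellTiter-Glo was added, plates sat 10 min at room temperature, then ATP-coupled luminescence was imaged as the viability read-out.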

[2] = tested on: HEK293; assay: as above; settings: Five cell lines viability, CellTiter-Glo ATP luminescence, 48-72 h; max response: stronger effect = lower value
How it was run: as §1

[3] = tested on: HaCat; assay: as above; settings: Five cell lines viability, CellTiter-Glo ATP luminescence, 48-72 h; max response: stronger effect = lower value
How it was run: as §1

[4] = tested on: KB-3-1; assay: as above; settings: Five cell lines viability, CellTiter-Glo ATP luminescence, 48-72 h; max response: stronger effect = lower value
How it was run: as §1

[5] = tested on: NIH3T3; assay: as above; settings: Five cell lines viability, CellTiter-Glo ATP luminescence, 48-72 h; max response: stronger effect = lower value
How it was run: as §1

[6] = tested on: HACAT; assay: qHTS assay to identify novel small-molecules to repurpose for Merkel cell carcinoma treatment (AID 1296009); settings: MCC and control cell lines, CellTiter-Glo viability, 72 h; at 44.8 µM (top of the series) unless noted
How it was run: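 Luminescence from CellTiter-Glo, read 10 min after addition at room temperature, reported viability following a 72 hr, 37 degree celsius treatment with NPC or MIPE compounds in titration; values normalized to plate controls.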

Measured: max response
Also: nearly all actives have a fitted effect of over 60% in size.

C[C@@H]1CC[C@]2(C(=O)O[C@@H]3O[C@H](CO[C@@H]4O[C@H](CO)[C@@H](O[C@@H]5O[C@@H](C)[C@H](O)[C@@H](O)[C@H]5O)[C@H](O)[C@H]4O)[C@@H](O)[C@H](O)[C@H]3O)CC[C@]3(C)C(=CCC4[C@@]5(C)C[C@@H](O)[C@H](O)[C@@](C)(CO)C5CC[C@]43C)C2[C@H]1C (some centres undefined)
inactive: [1] -0.89% | [2] -0.975% | [3] | [4] 3.97% | [5] 1.43% | [6] inactive [at 9.27 µM]

O=C1OC(c2ccc(O)cc2)C(O)=C1Cc1ccccc1 (centres undefined)
inactive: [1] 3.91% | [2] 0.741% | [3] | [4] | [5] 4.9% | [6]

CC1=CC2=C(C)C(=O)C(C)(O)C(O)C2CO1 (centres undefined)
inactive: [1] -6.39% | [2] -9.93% | [3] | [4] 5.71% | [5] 1.32% | [6]

CC1CCC2(C)CCC3(C)C(=CCC4C5(C)CCC(O)C(C)(C(=O)O)C5CCC43C)C2C1C (centres undefined)
inactive: [1] | [2] -6.34% | [3] | [4] 8.86% | [5] 4.66% | [6] inactive [at 17.4 µM]

COC(=O)C(CC1(OC(=O)C(C)C)c2ccccc2N2C(=O)C(C)(C)N(O)C21)n1cnc2ccccc2c1=O (centres undefined)
inactive: [1] -11.1% | [2] -9.23% | [3] | [4] 5.72% | [5] -14.6% | [6] inactive [at 17.4 µM]

CC(O)C(=O)/C=C/C=C/C(=O)OC1C=C2COC(=O)C2(O)C2(C)CCCC(C)(C)C12 (centres undefined)
inactive: [1] -6.23% | [2] 3.48% | [3] | [4] 4.29% | [5] | [6] inactive [at 17.4 µM]

CC1(C)Oc2ncnc(N)c2N=C1c1ccc(C2CCC(CC(=O)O)CC2)cc1 (centres undefined)
inactive: [1] 3.48% | [2] 0.549% | [3] | [4] | [5] 0.325% | [6]

C=CC(C)(O)C1CC2C3(C)CCCC(C)(C)C3C(O)C(O)C2(C)O1 (centres undefined)
inactive: [1] -10.8% | [2] 3.38% | [3] | [4] | [5] -13.6% | [6]

CC(C)C1C(OC(=O)/C=C/c2ccccc2)CC2(C)OC2CCC2(C)OC2C1O (centres undefined)
inactive: [1] | [2] -5.07% | [3] | [4] 9.34% | [5] -5.79% | [6]

CC1(C)CC=C(C#Cc2ccccc2)c2cc(/C=C/c3ccc(C(=O)O)cc3)ccc21
inactive: [1] -4.79% | [2] 1.6% | [3] | [4] 3.78% | [5] -4.98% | [6]

CC(=O)/C=C/C1(O)C(C)CC(O[C@@H]2O[C@H](CO)[C@@H](O)[C@H](O)[C@H]2O)CC1(C)C (some centres undefined)
inactive: [1] | [2] 1.81% | [3] | [4] | [5] -2.62% | [6] inactive [at 17.4 µM]

COC(=O)C1=CO[C@@H](O[C@@H]2O[C@H](CO)[C@@H](O)[C@H](O)[C@H]2O)[C@@H]2C(CO)=CC[C@H]12
inactive: [1] 3.17% | [2] -17.4% | [3] | [4] | [5] -0.343% | [6]

CCOC(=O)C1=C(N)Oc2ccc(Cl)cc2C1C(C#N)C(=O)OCC (centres undefined)
inactive: [1] 2.77% | [2] 1.25% | [3] | [4] | [5] -2.7% | [6]

C=C(C)C1Cc2c(ccc3c2OCC(c2ccc(O)cc2O)C3)O1 (centres undefined)
inactive: [1] -23.3% | [2] -18.8% | [3] | [4] -21.6% | [5] -8.17% | [6]

COCC1OC(OC(C)(C)C2CCC3(C)C=C(C4CCC5C4(C)CC(O)C4OC(C(C)(C)O)CCC45C)CCC3O2)C(NC(C)=O)C(O)C1O (centres undefined)
inactive: [1] | [2] 2.29% | [3] | [4] 7.28% | [5] 1.37% | [6] inactive [at 17.4 µM]

COc1ccc2c(c1)C=C1Cn3c-2c(C2CCCCC2)c2ccc(cc23)C(=O)NS(=O)(=O)N(C)CCOCCN(C)C1=O
inactive: [1] -49.9% | [2] -78% | [3] | [4] -5.47% | [5] -17.2% | [6]

C[C@]1(C2CCCC2)Cc2cc(OCC(=O)O)c(Cl)c(Cl)c2C1=O
inactive: [1] 3.09% | [2] 3.25% | [3] | [4] | [5] 4.03% | [6]

C[C@@H]1O[C@@H](OC[C@H]2O[C@@H](OCc3ccccc3)[C@H](O)[C@@H](O)[C@@H]2O)[C@H](O)[C@H](O)[C@H]1O
inactive: [1] | [2] -5.01% | [3] | [4] -7.21% | [5] 0.0365% | [6] inactive [at 17.4 µM]

CC1=CC(=O)CC(C)(C)C1CO[C@@H]1O[C@H](CO)[C@@H](O)[C@H](O)[C@H]1O (some centres undefined)
inactive: [1] -5.79% | [2] -1.36% | [3] | [4] 7.69% | [5] -1.71% | [6]

O=C(O)CCc1ccc(NCc2cccc3c2CCCN3CCOc2ccccc2)cc1F
inactive: [1] 0.539% | [2] 0.703% | [3] | [4] 2.13% | [5] | [6]

CC1=C2CC(O)(C(C)(C)O)C(O[C@@H]3O[C@H](CO)[C@@H](O)[C@H](O)[C@H]3O)CC(C)C2CC1=O (some centres undefined)
inactive: [1] 2.9% | [2] -24.8% | [3] | [4] 7.73% | [5] | [6] inactive [at 17.4 µM]

COc1c2c(c(C)c3c1C(=O)OC3)OC1(C)CC(O)C34OC(O)(CCC3(C)C1C2)OC4(C)C (centres undefined)
inactive: [1] | [2] -9.5% | [3] | [4] 7.14% | [5] 2.29% | [6] inactive [at 17.4 µM]

N#CC1C(=O)N=C(c2cc(Cl)ccc2O)C=C1c1cc(OCc2ccccc2)cc(OCc2ccccc2)c1 (centres undefined)
inactive: [1] | [2] 3.52% | [3] | [4] | [5] 1.6% | [6]

Cc1noc2c1-c1ccccc1C(c1ccc(Cl)cc1)=N[C@H]2CC(N)=O
inactive: [1] 1.75% | [2] -4.39% | [3] | [4] | [5] -0.413% | [6]

CC(=O)NC(Cc1c[nH]c2ccccc(=O)c12)C(=O)O (centres undefined)
inactive: [1] -6.01% | [2] 1.04% | [3] | [4] | [5] 1.4% | [6]

OC[C@H]1O[C@@H](OC[C@H]2O[C@@H](OCc3ccccc3)[C@H](O)[C@@H](O)[C@@H]2O)[C@H](O)[C@@H](O)[C@@H]1O
inactive: [1] | [2] -4.26% | [3] | [4] | [5] -6.32% | [6] inactive [at 17.4 µM]

COC(=O)Cn1nc(-c2cccc(OC)c2)c2ccccc21
inactive: [1] 4.76% | [2] -5.92% | [3] | [4] 1.13% | [5] 2.46% | [6]

CC1CC(=O)[C@]2(O)C(C(=O)OCCc3ccc(O)c(O)c3)=CO[C@@H](O[C@@H]3O[C@H](CO)[C@@H](O)[C@H](O)[C@H]3O)[C@H]12 (some centres undefined)
inactive: [1] 4.18% | [2] -8.88% | [3] | [4] 8.6% | [5] 0.72% | [6] inactive [at 17.4 µM]

CC1=CC(=O)CC(C)(C)C1CCC(C)O[C@@H]1O[C@H](CO)[C@@H](O)[C@H](O)[C@H]1O (some centres undefined)
inactive: [1] | [2] 3.44% | [3] | [4] 5.09% | [5] 0.902% | [6]

C/C=C/C=C/[C@@H]1O[C@](O)([C@H](CC)C(=O)NC/C=C/C=C(\C)[C@@H](OC)[C@@H](C)[C@@H]2O[C@H](/C=C/C=C/C=C(\C)C(=O)c3c(O)ccn(C)c3=O)[C@H](O)[C@@H]2O)[C@H](O)[C@H](O)C1(C)C
inactive: [1] -0.994% | [2] -2.35% | [3] | [4] | [5] 2.66% | [6] inactive [at 9.27 µM]

O=C(Nc1ccc(N2CCC(C(=O)N3CCOCC3)CC2)cc1)c1cnc(Oc2ccccc2)nc1
inactive: [1] -3.51% | [2] -17.8% | [3] | [4] -6.22% | [5] -17.6% | [6]

OCC1OC(Oc2cc(O)cc(/C=C/c3ccc(OC4OC(CO)C(O)C(O)C4O)cc3O)c2)C(O)C(O)C1O (centres undefined)
inactive: [1] | [2] 3.22% | [3] | [4] 5.55% | [5] 0.921% | [6] inactive [at 17.4 µM]

Cc1c(C)c(NCC(=O)N(C)C2CCN(Cc3ccc(C(N)=O)cc3)CC2)c(C)c(C)c1N
inactive: [1] | [2] -11.3% | [3] | [4] -3.8% | [5] 2.96% | [6]

O=C(CC1CC(c2ccc(F)cc2F)=NO1)N1CCOCC1 (centres undefined)
inactive: [1] -1.82% | [2] 4.11% | [3] | [4] -13.2% | [5] -0.0344% | [6]
